IMPase Li cell – IMPase inhibition in cells with lithium potentiation. 0.35% of 210,000 active. AID 1457. CHO-M1 cells, IP1 TR-FRET (IP-One), carbachol + lithium. Potency, µM (doses to about 59.4 µM), for the others: at the top dose activity, negative = IMPase inhibition, usual class: inhibitors;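 note: IP1 builds up when IMPase is blocked and the TR-FRET signal falls; potency is the fitted concentration of half-maximal effect; plate controls were basal vehicle for no effect and high inhibitor control for full effect; nearly all actives have a fitted effect of over 50% in size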
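CHO-M1, 2000 cells/well, 16–30 h culture; cpd + low Li+, 30 min 37C; lysis with d2-IP1/Eu-anti-IP1 Ab, 10 min RT; TR-FRET 665/620 ratio and 620 channel; AC50 via Hill.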
12-hLO inh – 12-hLO (ALOX12) enzyme inhibition | 0.12% of 150,000 active | AID 1452 | purified 12-hLO, xylenol orange hydroperoxide absorbance | Potency, µM (series often up to 57.1 µM), for the others: at the top dose activity change, negative = inhibition, actives largely listed as inhibitors | P18054; note: potency is the fitted concentration of half-maximal effect; nearly all actives have a fitted effect of over 55% in size
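Xylenol orange chromogenic assay: hydroperoxide from 12hLO oxidises Fe(II), giving red-shifted Fe(III)-XO absorbance. Conditions: 150 nM enzyme, 40 uM arachidonic acid, 25 mM Hepes pH 7.0, 0.01% Triton X-100, 30 min, room temperature.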
IMPase inh – membrane-permeable compound that blocks inositol monophosphatase; inhibition (IP1 accumulation), % at 46.1 µM; AID 901; 120,000 tested, under 10 active; P97697; CHO-M1 cells, IP1 accumulation, HTRF TR-FRET ratio; active = well fitted curve in the direction sought with a large enough effect in the signal ratio, not every such curve was filed as active; inconclusive = small, poorly fitted or top-dose-only effect, or a change in a side signal; inactive = no such curve, though single readings can be large or run the other way; the % refers to the signal ratio;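 note: cells stimulated with carbachol in lithium chloride buffer; plate controls were DMSO basal wells for no effect and reference inhibitor wells for full effect; higher means more IMPase inhibition seen as more IP1 and lower FRET ratio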
Target sequence (P97697 whole entry, looked up): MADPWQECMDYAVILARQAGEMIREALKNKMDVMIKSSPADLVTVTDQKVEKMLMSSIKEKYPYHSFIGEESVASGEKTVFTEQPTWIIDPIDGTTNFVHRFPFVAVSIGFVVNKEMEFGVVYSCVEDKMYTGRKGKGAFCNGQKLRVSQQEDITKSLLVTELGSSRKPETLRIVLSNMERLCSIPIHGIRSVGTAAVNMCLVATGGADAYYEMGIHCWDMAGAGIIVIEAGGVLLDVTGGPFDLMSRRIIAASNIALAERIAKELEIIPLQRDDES
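CHO-M1, 2000 cells/well, cultured 16–30 h; cpd up to 46 uM; carbachol (50 uM solution, stimulation buffer w/ 50 mM LiCl, pH 7.4), 30 min 37C; IP-One TR-FRET, 10 min RT; Ex 320/Em 665, 620; Hill-fit AC50.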
PNC inhibitor – blocks assembly of the perinucleolar compartment. 3.1% of 140,000 active. PC3M PTB-GFP, PNC prevalence imaging, 16 h; active compounds read low. activity change (PNC), negative = inhibition, % at 10 µM;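 active = readout at or below -70, meaning at least 70% loss of cells showing the perinucleolar compartment, a nuclear body marking cancer cells; inconclusive = readout between -30 and a set limit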;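 note: plate controls were DMSO wells for no effect and camptothecin positive control wells for full effect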
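Read-out is percentage of cells bearing a perinucleolar compartment, from automated 20x imaging of fixed, Hoechst-stained PC3M PTB-GFP cells. Cells were seeded 4 h, then exposed 16 h to compound (23 nl of library stock) in duplicate plates.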
HPGD block – inhibitors of human 15-hydroxyprostaglandin dehydrogenase (HPGD) | Potency, µM, for the others: at the top dose activity change, negative = inhibition, most hits filed as inhibitors | purified HPGD, NADH fluorescence kinetic, PGE2 substrate | 4.3% of 150,000 active | AID 894 | P15428; active = well fitted inhibition curve with a large enough effect, not every such curve was filed as active; inconclusive = small, poorly fitted or top-dose-only effect, or another doubt; inactive = no such curve, though single readings can be large or run the other way; note: potency is the fitted concentration of half-maximal effect
Target sequence (P15428 whole entry, looked up): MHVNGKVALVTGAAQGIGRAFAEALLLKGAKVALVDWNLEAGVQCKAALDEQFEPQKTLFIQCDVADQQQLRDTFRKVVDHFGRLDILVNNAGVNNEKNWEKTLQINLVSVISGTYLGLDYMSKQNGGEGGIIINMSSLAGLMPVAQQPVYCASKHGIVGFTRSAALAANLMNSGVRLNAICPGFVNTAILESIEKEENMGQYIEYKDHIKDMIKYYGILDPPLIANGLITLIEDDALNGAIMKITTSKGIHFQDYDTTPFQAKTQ
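NADH formation kinetics: reaction with 30 uM PGE2 and 1 mM NAD+ (final), 20 nM enzyme, Tris-HCl pH 8 with Tween 20, after 15 min compound preincubation at room temperature. Fluorescence change, last versus first of five reads.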
ALDH1A1 inh – blocks purified human ALDH1A1 activity; P00352; Purified ALDH1A1, NADH fluorescence, propionaldehyde substrate; Potency, µM (highest dose often 75.3 µM), for the others: at the highest dose activity, negative = inhibition, hits mostly inhibitors; 7.3% of 220,000 active; AID 1030; active = well fitted inhibition curve with a large enough effect, not every such curve was filed as active; inconclusive = small, poorly fitted or top-dose-only effect, or another doubt; inactive = no such curve, though single readings can be large or run the other way;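 note: potency is the fitted concentration of half-maximal effect; plate controls were no enzyme wells and a reference inhibitor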
An asterisk follows results filed as active; ? = inconclusive; / = not tested or not shown; [ ] = dose if it differs, or a comment. In the library only some 11% were active in any assay of this set; here they are far more common. Unless noted, calls come from the whole dose curve; as a rule, active = well fitted curve in the direction sought with a large enough effect; inconclusive = small, poorly fitted or top-dose-only effect, or another doubt; inactive = no such curve, though single readings can be large; an effect the other way counts as inactive or inconclusive. Unless noted, % is set by controls: 0 for no effect and ±100 for the full control effect.

SMILES	IMPase Li cell	12-hLO inh	IMPase inh	PNC inhibitor	HPGD block	ALDH1A1 inh
CC(=O)Oc1ccc(C2OC(=O)c3ccccc3N2C(C)=O)cc1 (configuration not stated)	19%[38.3 µM]	-1%	-11	-13	-6%	-11%
O=C(CP(=O)(O)CC(=O)c1ccccc1)c1ccccc1	8%	/	/	/	/	8%
CC1CCN(CC[C@@H]2CCCN2S(=O)(=O)c2cccc(O)c2)CC1	/	-6%	12	/	/	/
CCOc1cc(C(=O)Nn2cnnc2)cc(OCC)c1OCC	1%	/	/	/	/	7%
O=C(CSc1ncc(-c2ccccc2)nn1)NCc1ccco1	23%[38.3 µM]	-3%	-1	28	-24%	-3%
C=CCOC(=O)C(C(C)=O)C(NC(=O)OC)c1ccc(Cl)cc1 (configuration not stated)	/	/	/	/	/	11%[13.5 µM]
O=C(CSc1cccc[n+]1[O-])c1cc2ccccc2o1	0%[38.3 µM]	-10%	-3	8	28µM*	?
CCC(C)NC(=O)c1n[nH]c(=O)c2ccccc12 (configuration not stated)	-14%[38.3 µM]	-5%	-1	-100*	3%	0%
C[C@H](NC(=O)c1nc[nH]c1C(=O)N[C@@H](Cc1ccccc1)C(=O)OCc1ccccc1)c1ccccc1	3%	/	/	/	/	5µM*
O=C(Nc1nccs1)C12CC3CC(C1)CC(C(=O)Nc1nccs1)(C3)C2	4%[38.3 µM]	-15%	9	-88*	-13%	-17%
NC(=O)c1cc[n+](CC(=O)c2ccc(NC(=O)c3ccccc3)cc2)cc1	-5%	/	/	/	/	4.5µM*
COC(=O)C(C(C)=O)C1c2ccccc2C=C(C)N1C(=O)OC (configuration not stated)	6%	4%[11.4 µM]	/	/	-5%	20%[13.5 µM]
COc1ccc(CCNC(=O)c2cc(-c3ccco3)on2)cc1OC	-5%	/	/	/	/	-9%
Cc1ccc(C(=O)N2CCC(Cc3ccccc3)CC2)cc1[N+](=O)[O-]	14%	/	/	/	/	14µM*
CC1(C)CC2CN(C(=O)Cc3ccccc3)C(C)(C2)C1 (configuration not stated)	6%	/	/	/	/	18µM*
COc1nc(C#N)nc(N(C)C)n1	17%[38.3 µM]	3%	7	23	-4%	3%
COc1cc(/C=N/n2cnnc2)ccc1OS(=O)(=O)c1ccccc1[N+](=O)[O-]	12%	2%	/	?	-20%	-12%
CCOc1cc2c(cc1OCC)C(c1ccccc1)N(c1ccccc1)C(=O)C2 (configuration not stated)	8%	0%	/	-93*	-2%	-10%
CCCCCCSc1nnc(-c2cnn(-c3ccccc3)c2-n2cccc2)n1C	30%[38.3 µM]	-21%	-1	8	?	7.1µM*
COc1cccc([C@@H]2Oc3ccc(OC)cc3C(=O)[C@H]2OC(=O)NCCc2ccc(OC)c(OC)c2)c1	-11%	/	/	/	-20%	7%
CCCC1C(C#N)=C(N)Oc2n[nH]c(C(C)(C)C)c21 (configuration not stated)	23%[38.3 µM]	3%	0	-114*	3%	?
CCOC(=O)c1c(C)oc2ccc(O)c(CN3CCCCC3)c12	25%[38.3 µM]	9%	1	30	-13%	-4%
Cc1ccc(OCC(=O)N/N=C\c2cn(Cc3ccccc3)c3ccccc23)cc1C	-3%	1%	/	-4	?	13µM*
O=C(Nc1ccc(Cl)c(S(=O)(=O)N2CCOCC2)c1)c1ccc(OCC2CCCO2)cc1 (configuration not stated)	13%	/	/	/	/	?
S=C([S-])NCCNC(=S)[S-].[Zn+2]	20%	-21%	/	/	10µM*	11µM*
SMILES	IMPase Li cell	12-hLO inh	IMPase inh	PNC inhibitor	HPGD block	ALDH1A1 inh
Nc1nc(Nc2ccccc2)nc2c1ncn2[C@@H]1O[C@H](CO)[C@H](O)[C@H]1O	2%	/	/	/	-12%	-7%
CC/C=C\C/C=C\C/C=C\C/C=C\C/C=C\CCC(=O)O[C@H](COCCCCCCCCCCCCCCCC)COP(=O)([O-])OCC[N+](C)(C)C	-4%	-1%	/	/	-3%	-7%
COC(=O)[C@@]1(C)C[C@@H]1[C@@H](NC(=O)[C@@]1(C)C[C@@H]1[C@@H](NC(=O)[C@@]1(C)C[C@@H]1[C@@H](NC(=O)[C@@]1(C)C[C@@H]1[C@@H](NC(=O)OCc1ccccc1)c1ccccc1)c1ccccc1)c1ccccc1)c1ccccc1	-15%	2%	/	/	-2%	3%
CC1CCN(C(=O)CSc2nnc(Cc3cccn3C)n2CCc2ccccc2)CC1	6%	-2%	-1	-95*	-10%	?
COc1ccc(S(=O)(=O)Nc2nnc(C)s2)cc1	-29%[38.3 µM]	-5%	9	7	32µM*	?
COC(=O)c1cc(NC(=O)Cn2c(=O)cnc3ccccc32)cc(C(=O)OC)c1	-7%[38.3 µM]	5%	-1	?	-19%	0.35µM*
O=C(c1cc(-c2cccc(O)c2)on1)N1CCOCC1	18%[38.3 µM]	-1%	1	-85*	-26%	?
CCOc1cc(N2CCOCC2)c(OCC)cc1NC(=O)Cc1ccc(OC)c(OC)c1	9%[38.3 µM]	-8%	2	-124*	-5%	-4%
N#Cc1ccc(CN2CC[C@@]3(CCCN(C(=O)c4cccc(F)c4)C3)C2)cc1	-1%	-5%	/	/	28µM*	-9%
O=C1C2C3C=CC(CNS(=O)(=O)c4ccccc4[N+](=O)[O-])(O3)C2C(=O)N1c1ccccc1 (configuration not stated)	4%	/	/	/	/	0.89µM*
O=C(COc1ccccc1-c1ccccc1)N/N=C/c1ccncc1	11%	/	/	/	/	-8%
O=C(O)CCCNc1cc(N2CCC3(CC2)OCCO3)c2noc3c2c1C(=O)c1ccccc1-3	109%[38.3 µM]	-20%	?	-20	-30%	?
O=C(NC1CCS(=O)(=O)C1)c1sc2ccccc2c1Cl (configuration not stated)	-3%	/	/	/	/	3%
Cn1c(=O)c(-c2ccc(Cl)cc2)nc2cnc(Oc3ccccc3)nc21	11µM*	1%	/	/	-8%	?
COc1cc(OC)c(-c2nn3c(-c4cccnc4)nnc3s2)cc1OC	/	-2%	0	-2	/	54%
Cc1ccc(C(=O)c2cc([N+](=O)[O-])ccc2N2CCCCC2)cc1C	15%	-5%	/	?	-13%	-1%

Screening results: PubChem, National Center for Advancing Translational Sciences (NCATS)
